Screening results from PubChem BioAssay.
RGS7-Gao: human RGS7-Galphao interaction regulation; P09471; Multiplexed bead flow cytometry, RGS7-Galphao binding; actives lie on both sides; binding response (% of control), % at 10 µM; actives 0.35% (n = 220,000); AID 1439; in the data active = binding response below about 49% or above about 150%; inconclusive = no clear call, values can overlap the other calls; inactive = in between;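 note: fluorescent Galphao held in activated GDP-AlF4 state binding bead-coupled RGS7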
Target sequence (P09471 whole entry, looked up): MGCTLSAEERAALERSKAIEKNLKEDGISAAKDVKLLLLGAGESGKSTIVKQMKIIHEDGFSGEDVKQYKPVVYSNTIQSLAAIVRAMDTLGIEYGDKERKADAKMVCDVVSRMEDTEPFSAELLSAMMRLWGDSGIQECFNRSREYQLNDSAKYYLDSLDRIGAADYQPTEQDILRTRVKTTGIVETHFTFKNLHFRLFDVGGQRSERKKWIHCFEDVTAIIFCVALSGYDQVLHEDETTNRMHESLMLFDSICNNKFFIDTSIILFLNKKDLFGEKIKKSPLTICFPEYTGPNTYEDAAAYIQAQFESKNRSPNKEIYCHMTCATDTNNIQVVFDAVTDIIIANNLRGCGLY
GSH fluor: GSH bead compound fluorescence profile | GSH beads flow cytometry, compound fluorescence 488/530 nm; active compounds read high | fluorescence (KMESF) at 10 µM | actives 0.25% (n = 190,000) | AID 1776; in the data active = fluorescence above about 89;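 note: glutathione beads carrying GST-tagged Bcl family fusion proteins plus one bare bead set; values are compound well signal with DMSO vehicle wells as background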
RGS16-Gao HTS: RGS16-Galphao interaction regulator (human). O15492+P09471. bead-based flow cytometry RGS16-Galphao binding, fluorescence; actives lie on both sides. binding response (% of control), % at 10 µM. actives 0.38% (n = 220,000). AID 1441;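 note: Galphao activated by GDP with aluminum fluoride before binding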
RGS8-Gao: modulates binding of RGS8 to human Galphao | actives 0.34% (n = 220,000) | response (percent of control binding), % at 10 µM | multiplexed bead flow cytometry; actives lie on both sides; in the data active = response below about 60% or above about 140%; inactive = in between;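 note: Galphao activated as the GDP aluminium fluoride complex binding bead-coupled RGS8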
Avidin bead fluor: avidin bead compound fluorescence profile. Avidin beads, compound fluorescence 488/530 nm, flow cytometry; active compounds read high. actives 0.38% (n = 220,000). AID 1775. fluorescence (KMESF) at 10 µM; in the data active = fluorescence above about 47
RGS4-Gao reg: human RGS4-Galphao interaction regulation; binding response (% of control), % at 10 µM; actives 0.33% (n = 220,000); Multiplexed bead flow cytometry, RGS4-Galphao binding; actives lie on both sides; P09471; in the data active = binding response below about 49% or above about 150%; inactive = in between;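 note: fluorescent Galphao activated with aluminum fluoride binding bead-coupled RGS4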
RGS4-Gao HTS: regulators of human RGS4-Galphao interaction; multiplexed bead flow cytometry, RGS–Galpha-o binding; shares compounds with RGS16-Gao HTS; actives 99% (n = 1,600); AID 1504; RGS4–Galpha-o binding response, % at 10 µM;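 note: fluorescently labeled Galpha-o bound to GDP with aluminium fluoride binding biotinylated RGS beads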
Biotin-avidin: counter-screen: compounds disrupting biotin binding to avidin beads; shares compounds with RGS16-Gao HTS; streptavidin beads, fluorescein-biotin binding, flow cytometry; inhibition, % at 10 µM; 1,700 tested, under 10 active; AID 1783;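 active = inhibition above 50%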;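 note: median green fluorescence of gated singlet beads compared with DMSO control wells; 0% = DMSO wells and 100% = complete loss of bead fluorescence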
RGS8-Gao single: confirmation of regulators of human RGS8-Galphao interaction | AID 1836 | bead-based flow cytometry RGS8-Galphao binding, fluorescence; actives lie on both sides | binding response (% of control), % at 10 µM | actives 3% (n = 1,700) | shares compounds with RGS16-Gao HTS; in the data active = binding response below about 72% or above about 130%; inactive = in between;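 note: Galphao activated as GDP AlF4 complex before binding bead RGS8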
RGS7-Gao single: RGS7-Galphao interaction regulation, single point confirmation | AID 1837 | actives 7.8% (n = 1,700) | bead-based flow cytometry RGS7-Galphao binding; actives lie on both sides | shares compounds with RGS16-Gao HTS | response (percent of control binding), % at 10 µM; in the data active = response below about 75% or above about 130%; inactive = in between;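 note: fluorescent Galphao activated with GDP and aluminum fluoride binding bead-coupled RGS7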
RGS16-Gao single: confirmation of regulators of human RGS16-Galphao interaction | shares compounds with RGS16-Gao HTS | bead-based flow cytometry, RGS16-Galphao binding; actives lie on both sides | response (% of control binding), % at 10 µM | actives 4% (n = 1,700); in the data active = response below about 74% or above about 130%; inactive = in between;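 note: Galphao activated as the GDP aluminium fluoride complex binding bead-coupled RGS16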
RGS4-Gao single: confirmation of regulators of human RGS4-Galphao interaction. shares compounds with RGS16-Gao HTS. binding response (% of control), % at 10 µM. actives 4% (n = 1,700). RGS4-Galphao binding, multiplexed bead flow cytometry; actives lie on both sides. AID 1840; in the data active = binding response below about 74% or above about 130%; inactive = in between
RGS19-Gao conf: confirmation of regulators of human RGS19-Galphao interaction | shares compounds with RGS16-Gao HTS | bead-based flow cytometry RGS19-Galphao binding; actives lie on both sides | response (percent of control binding), % at 10 µM | actives 5% (n = 1,700); in the data active = response below about 50% or above about 160%; inactive = in between;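 note: 100% = no compound control and 0% = blank background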
Target sequence (P09471 whole entry, looked up): as above
Target sequence (P49795 whole entry, looked up): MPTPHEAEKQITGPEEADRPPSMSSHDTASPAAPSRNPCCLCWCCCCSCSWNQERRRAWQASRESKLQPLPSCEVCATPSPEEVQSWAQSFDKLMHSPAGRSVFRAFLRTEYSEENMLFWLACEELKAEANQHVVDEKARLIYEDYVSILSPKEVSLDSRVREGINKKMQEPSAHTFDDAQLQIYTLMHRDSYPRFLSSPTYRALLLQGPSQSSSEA
Starred values were filed as active, the others as inactive; ? = inconclusive; . = no result given; [ ] = dose if it differs, or a comment. Compounds with a hit are over-represented: about 1.2% of the library has one in this group of screens. Unless noted, the rule behind the calls is not given here.

SMILES | RGS7-Gao | GSH fluor | RGS16-Gao HTS | RGS8-Gao | Avidin bead fluor | RGS4-Gao reg | Biotin-avidin | RGS8-Gao single | RGS7-Gao single | RGS16-Gao single | RGS4-Gao single | RGS19-Gao conf | others
CC(=O)Nc1ccc(Cc2nc3c([nH]2)c(=O)n(C)c(=O)n3C)cc1 | ? | . | 1.1* | 20* | -1 | -0.7* | 1 | 99 | 99 | 101 | 98 | 103
CCOc1ccc(NCc2nnc(SCC(=O)Nc3nc(-c4ccccc4)cs3)n2-c2ccccc2)cc1 | 106 | 6 | 109 | 104 | 15 | 105 | . | . | . | . | . | .
CCC(=O)N1CCN(c2ccc(Cl)cc2NC(=O)c2ccc3c(c2)OCCO3)CC1 | 2.0* | 42 | -0.4* | 6.1* | -4 | 0.4* | 2 | 100 | 96 | 99 | 99 | 98
CCOC(=O)C1C(c2ccc(O)c(OC)c2)NC(=S)NC1(O)C(F)(F)F (configuration not stated) | 107 | 9 | 104 | 101 | 3 | 100 | . | . | . | . | . | .
CCOC(=O)C1CCCN(C(=O)/C=C/c2cc(OC)c(OC)c(OC)c2)C1 (configuration not stated) | 170*[activator] | 17 | 103 | 92 | 114* | 103 | 1 | 102 | 98 | 97 | 99 | 90 | RGS4-Gao HTS=103*
Cc1nonc1C1CCCN1Cc1cn[nH]c1-c1ccc(-c2ccccc2)cc1 (configuration not stated) | 103 | 17 | 126 | 101 | 6 | 98 | . | . | . | . | . | .
O=C(CSCc1ccccc1Br)N/N=C/c1ccccc1C(=O)O | 101 | 10 | 100 | 100 | 4 | 97 | . | . | . | . | . | .
Oc1ccc(N=Cc2ccc(O)c(O)c2)cc1 | 49* | 6 | 0 | 61 | 2 | 59 | -3 | 89 | 86 | 88 | 89 | 81 | RGS4-Gao HTS=59*
Clc1ccccc1Nc1c2c(nc3ncnn13)CCC2 | 97 | 33 | 102 | 101 | 15 | 98 | . | . | . | . | . | .
NCCCC(=O)O | 103 | 20 | 116 | 105 | 7 | 103 | . | . | . | . | . | .
Cc1cccc2sc(NC(=O)c3ccc(Cl)s3)nc12 | 101 | 21 | 101 | 100 | 7 | 99 | . | . | . | . | . | .
CCOC(=O)c1cc2c(N)c(C(=O)c3ccc(Br)cc3)sc2[nH]c1=O | ? | 10 | 104 | 99 | 11 | 100 | . | . | . | . | . | .
Cc1ccc2nc(C)c3c(c2c1)COC3 | -40* | 11 | 79 | 17* | -3 | -73* | -1 | 111 | 99 | 115 | 102 | 107
Cc1onc(-c2ccccc2Cl)c1C(=O)Nc1ncn[nH]1 | 87 | 5 | -1.7* | 72 | 6 | 86 | 2 | 98 | 82 | 98 | 89 | 81 | RGS4-Gao HTS=86*
CCC(C)NC(=O)CCC(=O)NNc1nc2ccccc2c2nc(C)nn12 (configuration not stated) | 96 | 8 | 100 | 99 | 5 | 97 | . | . | . | . | . | .
CCC(CC)C(=O)NCCc1ccc(OC)cc1 | . | 34 | . | . | . | 238*[activator] | 2 | 97 | 97 | 97 | 98 | 99
CC(C)N(CC#CCC(O)(c1ccccc1)c1ccccc1)C(C)C | 98 | 7 | 98 | 102 | 2 | 101 | . | . | . | . | . | .
CCCCOc1ccc(-c2nc(SCC(N)=O)n[nH]2)cc1 | 100 | 16 | 103 | 101 | 9 | 100 | . | . | . | . | . | .
COc1ccccc1NC(=O)CN1C(=O)NC2(CCCCCCC2)C1=O | 100 | 13 | 101 | 99 | 10 | 98 | . | . | . | . | . | .
CC1=C(C(N)=O)C(c2cccs2)n2nc(-c3cccc(Cl)c3)nc2N1 (configuration not stated) | 101 | 25 | 106 | 101 | 27 | 99 | . | . | . | . | . | .
c1ccc(-c2noc(CC3CCCCC3)n2)nc1 | 101 | 23 | 111 | 102 | 9 | 101 | . | . | . | . | . | .
CN1CCN(c2nc3c(c(=O)n(C)c(=O)n3C)n2CC(=O)C23CC4CC(CC(C4)C2)C3)CC1 | 140 | 48 | 156 | 117 | 35 | 157*[activator] | -2 | 101 | 99 | 101 | 101 | 95
Cc1ccc(CSc2ncccc2C(=O)O)cc1 | 100 | 11 | 97 | 95 | 14 | 104 | . | . | . | . | . | .
CCOC(=O)c1nn(-c2ccccc2)c(=O)cc1SC(C)C | 102 | 25 | 134 | 108 | 21 | 103 | . | . | . | . | . | .
CCCCCNCc1ccc(OCc2ccc(Cl)nc2)c(OC)c1 | 125 | 10 | 266*[activator] | 132 | 25 | 116 | -2 | 102 | 95 | 103 | 101 | 113 | RGS4-Gao HTS=116*
O=C(O)CCSc1ncnc2sc(-c3ccccc3)cc12 | ? | . | 236*[activator] | 114 | 86* | 262*[activator] | 0 | 98 | 101 | 98 | 100 | 113
O=C(CSc1nnnn1-c1ccccc1)Nc1ncc2c(n1)CC(c1ccco1)CC2=O (configuration not stated) | 39* | 17 | 39 | 57* | 14 | 35* | 3 | 101 | 88 | 98 | 94 | 89
Cc1ccc(Cl)c(OC(=O)c2nn(C(C)C)c(=O)c3ccccc23)c1 | 101 | 14 | 248*[activator] | 119 | 12 | 101 | 2 | 103 | 103 | 103 | 105 | 92 | RGS4-Gao HTS=101*
N#CC1=C2SCCN2C(=O)C(C#N)C12CCCCC2 (configuration not stated) | -0.9* | 10 | -10* | 13* | . | -15* | 1 | 101 | 102 | 104 | 101 | 103
